Screens: PubChem, National Center for Advancing Translational Sciences (NCATS)
Rows were chosen to be rich in hits. Some 12% of all compounds tested hit in one or more screens of this group.
Shiga toxin inh = A qHTS for Small Molecule Inhibitors of Shiga Toxin; Vero cells, Shiga toxin protein synthesis inhibition reporter; inhibition, % at 38.7 µM; 290,000 tested, 9.2% active; in the data active means inhibition mostly above about 28%, no sharp cut-off; inactive means mostly below about 43%; further: 0% is about no effect
SARS PLP yeast = qHTS of Yeast-based Assay for SARS-CoV PLP. Potency, µM (titrated, usually from 32.9 µM), for inactives: at the top dose activity, positive = growth rescue, usual class: activators. 330,000 tested, 0.19% active. S. cerevisiae expressing SARS-CoV PLpro, growth rescue; further: potency means the concentration at half of the fitted maximal effect; 0% is about no effect; nearly all actives have a fitted effect of over 55% in size
CHX counter = Cycloheximide Counterscreen for Small Molecule Inhibitors of Shiga Toxin | 300,000 tested, 12% active | cell reporter, cycloheximide protein synthesis inhibition counterscreen | max response, %; in the data active means max response mostly above about 13%, no sharp cut-off; inactive means mostly below about 14%; further: read at 38.3 µM for the half of the compounds with a filed dose; 0% is about no effect
NS1 inh = qHTS Assay for Inhibitors of Influenza NS1 Protein Function | AID 2326, 2010 | 270,000 tested, 0.4% active | Potency, µM (titrated, usually from 46.1 µM), inactives show at the highest dose activity, positive = more growth; further: potency means the concentration at half of the fitted maximal effect; actives are rising curves; nearly all actives have a fitted effect of over 50% in size
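Recovery from NS1-induced slow growth read by OD600 in budding yeast switched to galactose assay medium (pH 6.0, -URA) at 1:100 dilution. Compound 23 nl per well; the matching strain lacking NS1 serves as control.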
Flu NS1 inh = Assay for Inhibitors of Influenza NS1 Protein Function: Hit Validation. shares compounds with NS1 inh. influenza NS1 function cell assay, 15-point titration. activity change, negative = inhibition, % at 32.9 µM. 1,400 tested, under 10 active. AID 492980, 2010; further: 0% is about no effect
PR8 titer = Assay for Inhibitors of Influenza NS1 Protein Function: Influenza virus replication assay in MDCK cells infected with virus A/PR/8/34; shares compounds with NS1 inh; MDCK infected influenza A/PR/8/34, virus titer TCID50; stronger effect = lower value; virus titer (log TCID50), log10 TCID50 at 5 µM; 95 tested, 30% active; call rule not given here
Numbers without * were called inactive; ? = inconclusive; / = not tested or not shown. Unless noted, the call rests on the fitted dose curve.

SMILES	Shiga toxin inh	SARS PLP yeast	CHX counter	NS1 inh	Flu NS1 inh	others
CC(=O)c1ccc(NS(=O)(=O)c2cccc(C(=O)Nc3ccccc3C(=O)O)c2)cc1	-3	6%	-2	13µM*	31
Cc1cccc(NS(=O)(=O)c2cccc(C(=O)Nc3cccc(C(=O)O)c3)c2)c1	-21	-1%	-2	2.2µM*	31
CCN(Cc1cnn(C)c1)Cc1nc(Cc2ccccc2Cl)no1	31	1%	15	-3%	/
CCC1Oc2ccc(C)cc2N(CC(=O)NCCCN2CCCCC2C)C1=O (centres undefined)	-15	2%	-1	?	-19
Cc1ccc(N(CC(=O)N/N=C/c2ccco2)S(=O)(=O)c2ccccc2)cc1	-19	1%	5	11µM*	-19	PR8 titer=7.7
CNc1ccc(Br)cc(C(=O)/C=C/c2cccc(OC)c2OC)c1=O	5	-22%	-2	10%	/
Cc1c(Cl)c([N+](=O)[O-])nn1CC(=O)N1CCCC1	3	24%	3	?	6
CCOc1ccc(NC(=S)NC(=O)/C=C/c2ccc(OC)c(OC)c2)c([N+](=O)[O-])c1	-4	-1%	-2	4µM*	-23
Nc1ccncc1N	/	0%	/	/	/
CCC12CN(C(=O)c3ccc(C)cc3)CC(CC)(CN(C(=O)c3ccc(C)cc3)C1)C2=O	-8	7%	-6	-3%	/
Cc1ccc(F)c(C2C3C=CCC(C)C3C(=O)N2Cc2ccccc2)c1 (centres undefined)	8	/	-4	/	/
O=C(CCCN1C(=O)/C(=C\c2ccccc2)SC1=S)Nc1cccc(C(=O)O)c1	2	0%	-4	23%	/
Cc1ccc(C(=O)c2ccc(C(F)(F)F)cc2)cc1	-3	-7%	-4	/	/
CN(C)/C=C/C(=O)c1ccc2noc(-c3cccc(F)c3)c2c1	-3	-4%	1	1%	/
Cc1ccc(N(CC(=O)NC(C)C)C(=O)CCC(=O)Nc2nccs2)cc1	-7	13%	-1	2%	/
COc1ccc(-n2c(O)c(/C=N/NS(=O)(=O)c3ccc(C)cc3)c3ccccc3c2=O)cc1OC	-11	1%	-4	10µM*	0
CCC(C)OC(=O)c1[nH]c2c(c1C)C(=O)CC(c1ccc(N(C)C)cc1)C2 (centres undefined)	57*	-18%	41*	10µM*	-24
CCC[C@H](Sc1nc(N)nc2nc[nH]c12)C(=O)O	/	/	/	-3%	/
COCCNC(=O)CCC1CCN(Cc2cccc(Oc3ccccc3)c2)CC1	-11	3%	-2	-11%	/
COc1cc(SC)ccc1C(=O)Nc1ncc(C)s1	9	-3%	-7	/	/
Cc1csc2nc(CNC(=O)C3CC=CCC3C(=O)O)cn12 (centres undefined)	14	-4%	-1	1%	/
CSc1nc(C)c(C(=O)C[n+]2ccc(C)cc2)cc1C#N	3	1%	-2	?	/
O=C(NNC(=S)NC1CCCCC1)c1cccs1	21	?	11	2.5µM*	11
CC1CCN(CCCNC(=O)c2cc3sccc3n2C)CC1	-18	-8%	-6	1%	/
CC1(OC(=O)c2cccs2)C(=O)C=C2C=C3CCCN3C=C2C1=O (centres undefined)	-1	-2%	-6	?	34
SMILES	Shiga toxin inh	SARS PLP yeast	CHX counter	NS1 inh	Flu NS1 inh	others
Cc1ccc(S(=O)(=O)Nc2ccc(S(=O)(=O)Nc3cc(C)nc(C)n3)cc2)cc1	36	-1%	7	-6%	/
Cc1c(Nc2nc3ccccc3nc2NS(=O)(=O)c2cccc(Cl)c2)c(=O)n(-c2ccccc2)n1C	6	18%	-3	8.9µM*	13
CCS(=O)(=O)Nc1cccc(C2=NN(S(=O)(=O)c3ccc(C)cc3)C(c3cccs3)C2)c1 (centres undefined)	6	-5%	-1	13µM*	13
Cc1ccc(C(=N)c2ccccc2Cc2cccc3ccccc23)c2ccccc12	/	/	/	-10%	/
CCOC(=O)c1ccc(NC(=O)CSc2nc(C)cc(=O)[nH]2)cc1	-16	-5%	-5	?	-10	PR8 titer=8
CCCCOc1ccccc1NC(=O)c1ccc(=O)[nH]c1	-8	-3%	-1	?	1
CCCOc1ccc(-c2nc(-c3ccc(N)cc3)cs2)cc1	62*	0%	68*	13µM*	4
Cc1cccc(N2C(=O)NC(=O)C3(Cc4cc(C)ccc4N(C)C3)C2=O)c1 (centres undefined)	-17	3%	-5	4.5µM*	13
O=[N+]([O-])c1ccccc1/C=N/N1CCN(c2ccc(Cl)cc2)CC1	13	-13%	0	0%	/
Cc1ccc(NC(=S)NC2CCSc3ccccc32)cc1 (centres undefined)	18	28%	10	1.4µM*	0
CCC(=O)Nc1ncnc2ncn(C(=O)CC)c12	/	/	/	3%	/
CC1CCC(C(=O)O)([C@H](Br)C(=O)O)CC1 (some centres undefined)	/	/	/	5%	/
Cc1[nH]n(-c2cccc3ccccc23)c(=O)c1/C=N/c1sc2c(c1C#N)CCC2	-12	7%	-1	2.2µM*	-9	PR8 titer=8.5
Cc1ccc(CNC(=O)NC23CC4CC(CC(C4)C2)C3)cc1	-1	7%	0	4%	/
COC(=O)c1ccc(NC(=O)CSc2nc(=O)n3cccc(C)c3n2)cc1	/	1%	/	/	/
CCOC(=O)N1CCN(C(=O)Cc2ccccc2OC)CC1	-3	5%	-2	2%	/
COc1ccc(CCNC(=O)c2cccc3ccccc23)cc1OC	1	3%	-2	10%	/
Cc1occc1-c1nnc(SCC(=O)c2c(N)n(Cc3ccccc3)c(=O)n(C)c2=O)n1C	-14	12%	5	10µM*	18
COc1ccc(C2/C=C\CN(S(=O)(=O)c3ccc4ccccc4c3)CC(=O)N2Cc2ccc(F)cc2)cc1 (centres undefined)	-2	2%	14	2.8µM*	-31	PR8 titer=8
CCC(NC(=O)Nc1cc(C)on1)(C(F)(F)F)C(F)(F)F	-7	0%	-1	2%	/
O=C(Cc1ccsc1-c1ccccc1)NO	18	2%	-4	?	8
CN1C(=O)/C(=C\c2ccc(OC(=O)c3ccco3)cc2)SC1=S	-5	-3%	-1	-12%	/
Cc1ccccc1C(=O)N1CC(=O)Nc2ccc(F)cc2C1c1ccccc1 (centres undefined)	-11	2%	-2	2%	/
COc1ccc2nc(C(F)(F)C(F)(F)F)c(C#N)c(N)c2c1	11	8%	-1	7.9µM*	16
COc1ccccc1/C=N/NC(=O)c1[nH]c(C)c(C(=O)N/N=C/c2ccccc2OC)c1C	-4	-10%	4	?	?
CCC(CC)c1nnc(NC(=O)c2cccc(S(=O)(=O)N3CCc4ccccc43)c2)s1	-5	1%	3	8.9µM*	0
